In PubChem BioAssay:

Legend:
Assay in all cases: Peg3 promoter luciferase inhibitors, potency, dose response, cell-based, HeLa, CREF/GAPDH counter-screen panel (AID 624167)
PEG-3 [1] = biological target: PEG-3 (UniProt Q6IN02); details: CREF/GAPDH counter-screens; HeLa PEG-Prom luciferase reporter, overnight, run 1, dose range 1, at 100 µM (top of the series) unless noted
PEG-3 [2] = biological target: PEG-3 (UniProt Q6IN02); details: CREF/GAPDH counter-screens; HeLa PEG-Prom luciferase reporter, overnight, run 2, dose range 1, at 100 µM (top of the series) unless noted
Rat fibroblasts (CREF) [3] = details: CREF/GAPDH counter-screens; run 1, dose range 1, at 100 µM (top of the series)
Rat fibroblasts (CREF) [4] = details: CREF/GAPDH counter-screens; run 2, dose range 1, at 100 µM (top of the series)

Chain of PEG-3 (Q6IN02 whole entry, looked up): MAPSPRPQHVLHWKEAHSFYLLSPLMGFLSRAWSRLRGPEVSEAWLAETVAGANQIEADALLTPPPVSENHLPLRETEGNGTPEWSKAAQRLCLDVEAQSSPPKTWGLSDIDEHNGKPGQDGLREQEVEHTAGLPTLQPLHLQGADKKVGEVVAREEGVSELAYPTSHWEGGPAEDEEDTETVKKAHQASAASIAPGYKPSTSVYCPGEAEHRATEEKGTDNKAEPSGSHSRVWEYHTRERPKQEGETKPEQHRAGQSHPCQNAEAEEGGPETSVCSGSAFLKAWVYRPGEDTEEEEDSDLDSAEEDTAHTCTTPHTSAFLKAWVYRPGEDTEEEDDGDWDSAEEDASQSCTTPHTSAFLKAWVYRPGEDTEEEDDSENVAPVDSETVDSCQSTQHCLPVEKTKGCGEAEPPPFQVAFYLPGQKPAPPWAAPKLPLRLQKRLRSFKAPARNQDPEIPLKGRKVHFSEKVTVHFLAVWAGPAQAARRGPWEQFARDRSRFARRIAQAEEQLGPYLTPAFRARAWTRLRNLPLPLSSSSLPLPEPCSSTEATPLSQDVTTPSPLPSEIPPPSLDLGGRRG

SMILES	inhibition (PEG-3 [1])	inhibition (PEG-3 [2])	inhibition (Rat fibroblasts (CREF) [3])	inhibition (Rat fibroblasts (CREF) [4])
O=C1CCC2S/C(=C/Nc3ccc(C(F)(F)F)cc3)C(=O)N12 (stereo not given)	87.1%	85.3%	–	–
Cc1nc(N2CCN(c3ccccn3)CC2)c2c(C)c(C(=O)Nc3ccccc3F)sc2n1	53.1%	34.9%	–	–
O=C(OCC(F)(F)F)c1cccc(COc2ccc3ccccc3c2)c1	96.5%	92.4%	86.6%	85.7%
Clc1ccccc1/C=C/c1nc(-c2ccccn2)no1	87.3%	96.5%	89.2%	76.1%
CC1CCCN(c2ncnc3c2cnn3-c2ccc(Cl)cc2)C1 (stereo not given)	98.9%	98%	94%	96.6%
CCN1C=CC(=C2C(=O)c3ccccc3C2=O)C=C1	96.8%	98.3%	99.8%	101%
CN(C)c1ccc(N=Nc2nc3ccccc3n2C)cc1	98.1%	98.9%	–	–
c1ccc(CCCNCCCn2cnc3c(OCc4ccccc4)ncnc32)cc1	99.5%	101%	–	–
COc1cccc(-c2sc3ccccc3c2-c2ccc(OCCN(C)C)cc2)c1	99.6%	98.6%	98.7%	99.3%
O=C(CCCN1C(=O)/C(=C/c2cccc(Br)c2)SC1=S)Nc1cccnc1	101%	96.5%	–	–
CCN1CCN(Cc2ccc(NC(=O)c3cc(NC(=O)c4ccno4)cc(OC)c3)cc2C(F)(F)F)CC1	95.5%	102%	–	–
CCCC(=O)NC(c1cccc([N+](=O)[O-])c1)c1ccc2cccnc2c1O (stereo not given)	75.7% [run 1, dose range 1, at 50 µM]	98.9%	–	–
CC(=O)N1CCN(c2cc(-c3ccccc3)nc3cc(-c4cccc(Cl)c4)nn23)CC1	101%	95.5%	–	–
O=C(O)c1ccc(N/N=C/c2ccc3nccnc3c2)cc1	101%	102%	58.2%	45.3%
COc1ccc(CNC(=O)Nc2nc(C(N)Cc3ccc(F)cc3)cs2)cc1 (stereo not given)	102%	101%	–	–
CCc1ccn2cc(-c3ccc4c(c3)OCO4)nc2c1	96%	89.2%	-17.6%	97.5%
Cc1cc(N2CCN(C)CC2)ccc1NC(=O)c1c2c(nc3ccccc13)CCN(Cc1ccccc1)C2	101%	98.9%	99.4%	99.8%
COc1ccc(/C=C2\SC(=S)N(CCCC(=O)NNC(=O)c3ccccc3O)C2=O)cc1	89.6%	81.1%	23.4%	43.3%
Cc1nc(N2CCN(c3ccccc3O)CC2)c2c(-c3ccccc3)csc2n1	94.8%	94%	–	–
Cc1ccc(C)c(CN2CCC(CNC(=O)Nc3ccc(F)c(Cl)c3)CC2)c1	102%	101%	–	–
CNCC[C@@H](Oc1ccc(C(F)(F)F)cc1)c1ccccc1	98.7%	100%	–	–
O=C(Nc1cc(S(=O)(=O)N2CCOCC2)ccc1Cl)c1cc([N+](=O)[O-])ccc1Cl	98.9%	98.9%	85.8%	98.1%
Cc1ccc(N2CC(C(=O)Nc3nccs3)CC2=O)cc1Cl (stereo not given)	99.5%	63.6%	–	–
CC(=O)Nc1ccc(Nc2nc(C)c([N+](=O)[O-])c(Nc3ccccc3)n2)cc1	99.5%	93.4%	–	–
NC1=NC[C@H](Cc2ccccc2)N1CCc1cc(C(F)(F)F)cc(C(F)(F)F)c1	101%	101%	–	–
CC1CCCC(C)N1C(=C(Cl)Cl)C(=C1SCCS1)[N+](=O)[O-] (stereo not given)	50.8%	68.9%	–	–

SMILES	inhibition (PEG-3 [1])	inhibition (PEG-3 [2])	inhibition (Rat fibroblasts (CREF) [3])	inhibition (Rat fibroblasts (CREF) [4])
O=C(N/N=C/c1cc([N+](=O)[O-])ccc1O)c1ccc(COc2ccc3c(c2)CCC3)o1	52.4%	95.1% [run 2, dose range 1, at 25 µM]	29.5%	55.1%
O=C(/C=C/c1ccccc1)Nc1cccc(C(=O)O)c1	99%	97.4%	96.8%	95.7%
Cc1ccc(-c2cc3c(nn2)-c2ccccc2C3=O)cc1	98.6%	88.7%	92.8%	94.8%
CC(C)c1ccc(/C=N/Nc2ccc(C(=O)O)cc2)cc1	89.9%	84%	–	–
CC(C)CC(N)c1csc(Nc2ccc(C(=O)N(C)Cc3ccccc3)cn2)n1 (stereo not given)	96.3%	102%	–	–
NC(=O)C1CCN(C2=C(Cl)C(=O)c3ccccc3C2=O)CC1	100%	97.8%	–	–
CCOc1cccc2sc(N(CCCN(C)C)C(=O)c3ccc(S(=O)(=O)N(CC)Cc4ccccc4)cc3)nc12	102%	101%	–	–
CCOc1ccc(NC(=O)Nc2cccc(C(=O)O)c2)cc1	98%	94.6%	91.9%	94.1%
Cc1ccc(NS(=O)(=O)c2cc3c4c(cccc4c2)C(=O)NC3=O)cc1C	71.4%	66.9%	–	–
O=C1CSC(=S)N1Cc1cccnc1	96.9%	101%	–	–
CN1CCC2(CC1)N=C(c1ccc(F)cc1)C(=S)N2C(=O)c1ccc(C(C)(C)C)cc1	102%	99%	98.7%	68.4%
Cc1cc(C(=O)Nc2cccc(C(=O)O)c2)oc1C	88.1%	85.8%	49.8%	52.7%
COC(=O)c1c(N)sc(C(=O)NCCc2ccccc2)c1C	101%	102%	93.6%	92.9%
COc1ccc(C(=O)Nc2nc3ccccc3s2)c(OC)c1	101%	98.8%	97.3%	97.7%
COc1ccc(-n2c(O)c(/C=N/Nc3nc(C)cc(C)n3)c3ccccc3c2=O)cc1OC	57.2%	63.9%	80.4%	68.5%
Cc1ccc(/C=C2\SC(=S)N(CCCC(=O)NNC(=O)c3ccccc3O)C2=O)cc1	81.6%	73.5%	10.1%	11%
Cc1ccc(C(C[N+](=O)[O-])Sc2ccc(N)cc2)cc1 (stereo not given)	98.7%	101%	96.1%	96.3%
COCCCNC(=O)c1ccc(Cn2c(=O)c3ccccc3n(Cc3ccccc3C#N)c2=O)cc1	63.4%	64%	40.3%	38.4%
O=C(/C=C\Nc1ccc2c(c1)OCO2)c1ccccn1	102%	95.1%	98.9%	97.2%
OCCNc1c2ccccc2nc2ccccc12	99.6%	98.1%	73.9%	94.8%
O=C(O)c1cccc(COc2ccc(CO)cc2Cl)c1	97.3%	102%	91.5%	91.1%
COc1ccc(CCN2C(=O)C=CC2=O)cc1OC	102%	101%	99.5%	98.6%
COc1ccc2c(c1)sc1nc(-c3ccccc3)cn12	100%	97.3%	98.8%	98.5%
CS(=O)(=O)c1ccc(-c2sc3ccccc3c2C#CCCO)cc1	96%	97.9%	95.2%	95.7%
Cc1cc(C(=O)CN2C(=O)c3ccccc3S2(=O)=O)c(C)n1-c1ccccc1	98.9%	98%	90.6%	89.8%
CCOC(=O)c1c(SCCN2CCCCC2)n(-c2ccccc2)c(=S)n(-c2ccccc2)c1=O	97.7%	102%	90.4%	94.6%

SMILES	inhibition (PEG-3 [1])	inhibition (PEG-3 [2])	inhibition (Rat fibroblasts (CREF) [3])	inhibition (Rat fibroblasts (CREF) [4])
Cc1ccc(/C=C2\SC(=S)N(CCCC(=O)Nc3ccccn3)C2=O)cc1	88%	94.2%	-11.8%	-1.96%
O=C(O)c1ccc(CN2C(=O)c3cccc4c([N+](=O)[O-])ccc(c34)C2=O)cc1	99%	100%	71.3%	98.6%
O=C(COc1ccc(Cl)cc1Cl)Nc1ccccn1	94%	98.4%	101%	99.7%
O=c1oc2ccccc2cc1-c1cn2ccccc2n1	92.7%	94.2%	94.6%	93.7%
Cc1ccc(C(=O)Nc2cnc3ccccc3c2)cc1	91.5%	98%	83.4%	77.7%
CN(C)c1ccc(C=c2c3ccccc3n3c2cc(-c2ccccc2)[n+]3C)cc1	98.9%	102%	101%	100%
COc1ccccc1Nc1nc(-c2sc(NC(=O)c3ccco3)nc2C)cs1	38%	52.5%	35.4%	40.3%
COc1ccccc1CNCC(O)Cn1c2ccccc2c2ccccc21 (stereo not given)	102%	98.7%	99.2%	98.9%
C=CCn1c(C)cc(C(=O)COc2ccc(C)nc2[N+](=O)[O-])c1C	61.3%	43.4%	42.2%	46.5%
Cc1nc(-c2ccc(NC(=O)c3ccco3)cc2)cs1	98.9%	99.3%	93.3%	95.8%
CN(C)c1c([N+](=O)[O-])cc(N2C(=O)C=CC2=O)cc1[N+](=O)[O-]	102%	102%	101%	100%
Nc1ccc(-c2nc3ccc(C(=O)O)cc3s2)cc1	98.2%	98.9%	89.1%	90.5%
COC(CNC(=O)c1ccc2c3c(onc13)-c1ccccc1C2=O)OC	102%	102%	98.9%	100%
CCCCC(=O)NC(c1ccc(OC)cc1)c1ccc2cccnc2c1O (stereo not given)	73.4%	80.2%	35.2%	28.7%
CN=c1sc2c(n1C)C(=O)c1ccccc1C2=O	101%	98.9%	97.8%	98.9%
O=C(Nc1ccccc1C(=O)Nc1nnc(C(F)(F)F)s1)c1ccccc1	93%	88.8%	-3.72%	11.8%
O=C(Nc1cccc(C(=O)O)c1)Nc1ccc2c(c1)OCO2	95.9%	94.8%	84.8%	85.5%
CCCC(=O)NC(c1ccccc1)c1ccc2cccnc2c1O (stereo not given)	36.8%	71% [run 2, dose range 1, at 25 µM]	59%	44.9%
CC(C)CCCCCCCCCCCCC(=O)NCC(=O)NC1C(O)C(O)C(Nc2ncnc3nc[nH]c23)OC1C(O)CO (stereo not given)	102%	98.2%	99.5%	9.65%
CC(=O)NC(c1ccc(N(C)C)cc1)c1cc(Cl)c2cccnc2c1O (stereo not given)	76.1%	88.8%	-10.5%	94.6%
C(=N\Nc1ccc2ccccc2n1)/c1ccc2c(c1)OCCO2	98.4%	96.2%	53.6%	101%
CCCC(=O)NC(c1ccc(OC)cc1)c1ccc2cccnc2c1O (stereo not given)	66.6%	88.5%	28.1%	99.5%
N=c1n(CCN2CCCCC2)c2ccccc2n1CC(O)c1ccc(Cl)c(Cl)c1 (stereo not given)	99.3%	98.6%	100%	99.7%
CC1CC(C)C(=O)C(C(CC2CC(=O)NC(=O)C2)OC(=O)CC(=O)c2ccccc2)C1 (stereo not given)	72.4%	85.5%	44.6%	23.7%
